Values without a mark were called inactive. The source made the active and inactive calls. The call rests on the fitted dose curve.
The compounds below were run against Acetylcholinesterase (Homo sapiens) (UniProt P22303) (assay: Acetylcholinesterase (AChE) small molecule antagonists: enzyme-based qHTS assay with human liver microsomes (AID 1347399; further: nearly all actives have a fitted effect of over 60% in size)). Settings: Potency: qHTS inhibition; series mostly up to 115 µM; activity change, negative = inhibition: at the top concentration.
Excerpt: National Center for Advancing Translational Sciences [NCATS]
Division of Preclinical Innovation [DPI]
U.S. Environmental Protection Agency [EPA]
National Institutes of Environmental Health Sciences [NIEHS]
National Toxicology Program [NTP]
U.S. Food and Drug Administration [FDA]
Acetylcholinesterase (AChE) is the primary cholinesterase in the body that hydrolyzes a key neurotransmitter, acetylcholine. Inhibition of AChE activity can lead to neurotoxicity. The known inhibitors include organophosphorous pesticides (OP), chemical warfare agents, drugs, and various phytochemicals. Some compounds like OP compounds may need metabolic activation to be active AChE inhibitors. The cytochrome P450 (CYP) superfamily in the human microsomes is responsible for the metabolism of various endogenous and exogenous compounds.
An enzyme-based assay with the recombinant human AChE, human liver microsomes and Amplite Colormetric acetylcholinesterase assay kit (AAT Bioquest, Sunnyvale, CA) was used to evaluate compounds in the Tox21 10K library that need metabolic activation for AChE inhibition. The assay uses 5, 5-dithiobis-(2-nitrobenzoic acid) (DTNB) to quantify the thiocholine produced from the hydrolysis of acetylthiocholine by AChE.
Tox21 Assay Protocol Summary:
For the enzyme-based AChE assay with microsomes addition, a mixture of human AChE (50 mU/mL) and human liver microsomes (0.25 mg/mL, final concentration) in 3 uL/well was dispensed into black, clear-bottom 1536-well plates using a Multidrop Combi dispenser (Thermo Scientific, MA). Then, 23 nL of compound or DMSO (vehicle control) was transferred into the assay plates by a Pintool Station (Wako Automation, CA). Following compound addition, 1 uL of NADPH (0.25 mg/mL, final concentration) was transferred to the assay plate by a Flying Reagent Dispenser (Beckman Coulter, CA). The plates were incubated for 30 min at 37 C and 5% CO2, followed by the addition of 4 uL of colorimetric detection cocktail solution (DTNB, acetylthiocholine) into each well using a Flying Reagent Dispenser (Beckman Coulter, CA) and then 10 min incubation at room temperature.
On the % scale 0 is the no-effect control and ±100 the full control effect; potency means the concentration at half of the fitted maximal effect.

Acetylcholinesterase (Homo sapiens), sequence (P22303 whole entry, looked up): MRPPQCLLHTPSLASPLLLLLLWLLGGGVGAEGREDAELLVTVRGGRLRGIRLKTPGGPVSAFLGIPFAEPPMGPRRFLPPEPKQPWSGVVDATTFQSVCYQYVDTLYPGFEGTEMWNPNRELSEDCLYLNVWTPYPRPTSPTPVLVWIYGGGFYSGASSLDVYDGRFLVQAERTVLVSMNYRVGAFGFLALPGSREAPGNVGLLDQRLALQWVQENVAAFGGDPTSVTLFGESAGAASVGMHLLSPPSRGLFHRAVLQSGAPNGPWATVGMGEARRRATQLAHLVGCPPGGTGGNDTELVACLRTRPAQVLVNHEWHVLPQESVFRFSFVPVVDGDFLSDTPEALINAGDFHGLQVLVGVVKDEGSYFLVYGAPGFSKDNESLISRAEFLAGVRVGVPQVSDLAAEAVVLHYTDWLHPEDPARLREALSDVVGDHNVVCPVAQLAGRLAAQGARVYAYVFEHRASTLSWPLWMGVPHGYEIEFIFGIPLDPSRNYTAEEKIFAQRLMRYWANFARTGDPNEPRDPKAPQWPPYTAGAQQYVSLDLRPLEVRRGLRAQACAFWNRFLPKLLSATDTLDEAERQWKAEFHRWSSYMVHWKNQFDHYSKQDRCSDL

Row | Structure (SMILES) | activity change, negative = inhibition | Potency
1 | O=C(CCl)C(Cl)Cl | -0.638% | –
2 | C[C@H]1CC[C@@H]2[C@@H](C)[C@H]3[C@H](C[C@H]4[C@@H]5CC=C6CC(O[C@@H]7O[C@H](CO)[C@H](O)[C@H](O[C@@H]8O[C@H](CO)[C@@H](O)[C@H](O)[C@H]8O)[C@H]7O[C@H]7O[C@@H](C)[C@H](O)[C@@H](O)[C@H]7O)CC[C@]6(C)[C@H]5CC[C@]34C)N2C1 (stereo not given in full) | -1.55% | –
3 | CC(C)(C)C(O)/C(=C\c1ccc(Cl)cc1Cl)n1cncn1 (stereo not given) | -3.35% | –
4 | C=CCOC(N)=O | 0.0048% | –
5 | CCCCOP(=O)(CCCC)OCCCC | 1.21% | –
6 | CN(CCCC(=O)c1cccnc1)N=O | 0.405% | –
7 | C[C@@H]1CC[C@@]2(OC1)O[C@H]1[C@@H](O)[C@H]3[C@@H]4CC[C@H]5C[C@@H](O[C@@H]6O[C@H](CO)[C@H](O[C@@H]7O[C@H](CO)[C@@H](O)[C@H](O[C@@H]8OC[C@@H](O)[C@H](O)[C@H]8O)[C@H]7O[C@@H]7O[C@H](CO)[C@@H](O)[C@H](O[C@@H]8O[C@H](CO)[C@@H](O)[C@H](O)[C@H]8O)[C@H]7O)[C@H](O)[C@H]6O)[C@H](O)C[C@]5(C)[C@H]4CC[C@]3(C)[C@H]1[C@@H]2C | 1.13% | –
8 | CCCN(CCC)c1c([N+](=O)[O-])cc(S(N)(=O)=O)cc1[N+](=O)[O-] | 10.2% | –
9 | Oc1ccc2ccc3cccc4ccc1c2c34 | 1.01% | –
10 | O=C(Cl)c1ccc(Cl)cc1 | 2.51% | –
11 | O=CC(Br)(Br)Br | -9.35% | –
12 | CC(=O)c1ccc(-c2ccccc2)cc1 | 0.0786% | –
13 | O=C1c2ccccc2C(=O)C1C(=O)C(c1ccccc1)c1ccc(Cl)cc1 (stereo not given) | -0.222% | –
14 | O=C(O)c1cc[c]([Hg][Cl])cc1 | -18.7% | –
15 | C=CC(=O)N(C)C | -0.481% | –
16 | O=C(CCCN1CCC2(CC1)C(=O)NCN2c1ccccc1)c1ccc(F)cc1 | -0.756% [at 53 µM] | –
17 | O=C1NCN(c2ccccc2)C12CCN(CC1COc3ccccc3O1)CC2 (stereo not given) | 2.83% [at 53 µM] | –
18 | COC12CC[C@@]3(C[C@@H]1C(C)(O)C(C)(C)C)[C@H]1Cc4ccc(O)c5c4[C@@]3(CCN1CC1CC1)[C@H]2O5 (stereo not given in full) | -4.28% | –
19 | N#CC(Cl)Cl | -2.72% | –
20 | O=c1ssc(Cl)c1Cl | 0.373% | –

Row | Structure (SMILES) | activity change, negative = inhibition | Potency
21 | CC(=[OH+])/C=C(/C)[O-].CC(=[OH+])/C=C(\C)[O-].CC(=[OH+])/C=C(\C)[O-].[Al] | 1.53% | –
22 | CCOc1cc(C(C)(C)C)ccc1C1COC(c2c(F)cccc2F)=N1 (stereo not given) | -0.129% [at 53 µM] | –
23 | CCOP(=S)(OCC)SCS(=O)(=O)C(C)(C)C | – | 8.94 µM (active)
24 | Cc1cc(C(C)(C)c2cc(C)c(O)c(C)c2)cc(C)c1O | 0.835% | –
25 | CC[C@H](C)[C@H]1O[C@]2(C=C[C@@H]1C)C[C@@H]1C[C@@H](C/C=C(\C)[C@@H](O[C@H]3C[C@H](OC)[C@@H](O[C@H]4C[C@H](OC)[C@@H](O)[C@H](C)O4)[C@H](C)O3)[C@@H](C)/C=C/C=C3\CO[C@@H]4[C@H](O)C(C)=C[C@@H](C(=O)O1)[C@]34O)O2 | 1.02% [at 53 µM] | –
26 | CC(C)N1C(=O)N(c2ccccc2)CSC1=NC(C)(C)C | 0.291% | –
27 | C[C@]12Cc3nonc3C[C@@H]1CC[C@@H]1[C@@H]2CC[C@@]2(C)[C@H]1CC[C@]2(C)O | 0.25% [at 53 µM] | –
28 | ClC1=C(Cl)C2(Cl)C3C(Cl)C=CC3C1(Cl)C2(Cl)Cl (stereo not given) | – | inactive
29 | C[C@H]1O[C@@H](O[C@H]2[C@@H](O)C[C@H](O[C@H]3[C@@H](O)C[C@H](O[C@H]4CC[C@@]5(C)[C@H](CC[C@@H]6[C@@H]5CC[C@]5(C)[C@@H](C7=CC(=O)OC7)CC[C@]65O)C4)O[C@@H]3C)O[C@@H]2C)C[C@H](O)[C@@H]1O | – | inactive
30 | CCN(CC)c1c([N+](=O)[O-])cc(C(F)(F)F)c(N)c1[N+](=O)[O-] | 5.3% | –
31 | CN(C)CCc1c[nH]c2ccc(O)cc12 | 0.0156% | –
32 | N#Cc1ccccc1Cl | 0.324% | –
33 | Nc1ccccc1C(=O)OC/C=C/c1ccccc1 | -0.497% | –
34 | CN(C)c1ccc(N=Nc2ccccc2)cc1 | 27.5% | –
35 | Oc1ccc(C(=C(Cl)Cl)c2ccc(O)cc2)cc1 | 0.0107% | –
36 | N#Cc1ccccc1N | -2.68% | –
37 | Oc1cc(Cl)c(Cl)c(Cl)c1 | -1.86% | –
38 | N#CCCO | -0.319% | –
39 | COCC(=O)N(c1c(C)cccc1C)[C@H](C)C(=O)OC | 0.794% | –
40 | CCC(C)c1cc(C(C)(C)C)cc(-n2nc3ccccc3n2)c1O (stereo not given) | -1.29% [at 53 µM] | –
